FBA Mtb inh = Mtb fructose-bisphosphate aldolase inhibition; P9WQA3; purified M. tuberculosis FBA, fluorescence read-out; inhibition, % at 1 µM; actives 2.3% (n = 360,000); AID 588726; in the data active = inhibition above about 27%;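 note: 0% = vehicle and 100% = reference inhibitor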
Target sequence (P9WQA3 whole entry, looked up): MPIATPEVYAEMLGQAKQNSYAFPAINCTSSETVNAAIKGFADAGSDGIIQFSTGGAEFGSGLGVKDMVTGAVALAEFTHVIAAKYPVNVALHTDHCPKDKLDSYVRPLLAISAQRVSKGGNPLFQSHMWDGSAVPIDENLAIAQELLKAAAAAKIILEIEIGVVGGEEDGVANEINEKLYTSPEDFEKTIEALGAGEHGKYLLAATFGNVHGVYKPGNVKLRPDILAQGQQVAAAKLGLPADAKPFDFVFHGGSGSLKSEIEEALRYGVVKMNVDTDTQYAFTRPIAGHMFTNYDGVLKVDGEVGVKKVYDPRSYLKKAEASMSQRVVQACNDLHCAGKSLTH
PrPC TRFRET = cell surface PrPC inhibition, primary TR-FRET screen; P04156; TR-FRET read-out; inhibition, % at 13.8 µM; actives 0.43% (n = 370,000); AID 720596; in the data active = inhibition above about 24%; note: 0% = median of the test wells and 100% = reference compound wells
PrP 5UTR inh = inhibition of PrP 5' UTR reporter expression. inhibition, % (no concentration beside the values). actives 0.35% (n = 340,000). cell-based PrP 5' UTR mRNA reporter, plate reader; in the data active = inhibition above about 52%; note: 0 = median of the neutral control wells
Mtb hypoxia rep = Mtb hypoxia fluorescent reporter inhibition. actives 0.1% (n = 300,000). fluorescence inhibition, % (test concentration not listed). AID 1159583. M. tuberculosis hypoxia-regulated fluorescent reporter, fluorescence; in the data active = fluorescence inhibition mostly above about 23%, no sharp cut-off; inactive = mostly below about 17%
GDH-TPI counter = inhibits GDH-TPI coupling enzymes, artifact for Mtb FBA screen. GDH-TPI coupled enzyme counterscreen, NADH absorbance. inhibition, % at 4.8 µM. actives 1.2% (n = 360,000). AID 588335; in the data active = inhibition above about 30%;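 note: 0% = DMSO wells and 100% = wells lacking the enzyme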
Yp Topo-I inh = blocks Yersinia pestis topoisomerase I activity. Y. pestis Topo-I cleavage product accumulation, plate reader. activity, % at 10 µM. actives 0.064% (n = 360,000). AID 504884; in the data active = activity above about 50%, passing the limit was not always enough
* = called active by the depositor; x = no result given; + = active, no number. The list is not random: actives were taken first. Their share in the collection is about 3.8%.

SMILES	FBA Mtb inh	PrPC TRFRET	PrP 5UTR inh	Mtb hypoxia rep	GDH-TPI counter	Yp Topo-I inh
Cc1cccc(NS(=O)(=O)c2ccc(C(C)(C)C)cc2)n1	23	11	-29	2	10	1
COc1ccccc1NS(=O)(=O)c1ccc(N/N=C/c2ccccc2OCC(=O)O)c([N+](=O)[O-])c1	-6	-13	-18	x	35*	14
O=[N+]([O-])c1ccc2ncnc(N3CCN(Cc4ccc5c(c4)OCO5)CC3)c2c1	-1	-27	-2	3	7	15
O=C(CSc1nnc(-c2ccc(F)cc2)o1)N1CCCCC1	0	3	-36	46*	-7	11
S=C(NCc1ccccc1)N/N=C/c1cccs1	17	11	-16	x	34*	3
Cc1ccn2cc(-c3cccc(S(=O)(=O)N4CCCCC4)c3)nc2c1	4	4	-17	4	-2	25
O=C(Nc1cccc(F)c1)/C(=C\c1ccco1)NC(=O)c1ccco1	0	2	-11	1	39*	-1
CSc1c2c([nH]c(=O)c1C#N)-c1ccccc1CC2	175*	-4	x	x	x	x
CN(C)c1ccc(/C=N/n2c(C3CCCCC3)n[nH]c2=S)cc1	1	-4	-5	x	36*	2
CC(C(=O)NCc1ccccc1)C1C[C@@]1(C)C(NC(=O)OCc1ccccc1)c1ccccc1 (stereo partly drawn)	x	x	x	-7	x	x
CCCCOc1ccc(Cl)cc1CSc1n[nH]c(C)n1	2	3	-18	7	-9	7
Cc1ccc(NC(=S)Nc2ccc3nc(-c4ccccn4)c(-c4ccccn4)nc3c2)cc1C	-4	x	-26	8	32*	10
O=C(C=Cc1ccccc1)c1cccs1	-5	0	-53	x	34*	0
CC(=O)c1cccc(NC(=O)c2c(F)c(F)c(F)c(F)c2F)c1	-3	-4	3	10	6	0
Clc1ccccc1-c1ccc(/C=N/n2cnnc2)o1	1	-11	-10	x	55*	9
C[C@@H]1COC(=O)[C@H](CC(=O)OC(C)(C)C)C/C=C\C[C@H](CC(=O)N(CCO)Cc2ccccc2)C(=O)N1	5	1	-22	x	14	12
COc1ccc(Nc2nc3ccc(C)cn3c(=O)c2C=NO)cc1	x	x	x	-4	x	x
COc1cc2c(cc1NC(=S)Nc1cccc(C(F)(F)F)c1)oc1ccccc12	64*	10	-29	7	11	-3
CCOC(=O)C[n+]1ccc2c([nH]c3ccccc32)c1C	135*	-1	-18	1	3	-2
COc1ccc(C(=O)OC2CC3CCC(C2)N3C)cc1OC (stereo not drawn)	x	x	x	1	x	x
CC1CN(c2ccccc2)c2nc3c(c(=O)[nH]c(=O)n3C)n2C1 (stereo not drawn)	-3	3	-12	1	8	1
O=C(CN1C(=O)S/C(=C/c2cccs2)C1=O)N1CCCC1	-1	-9	1	1	21	6
CC(C=NNC(=O)c1ccc(CN2c3cccc4cccc(c34)S2(=O)=O)cc1)c1ccccc1 (stereo not drawn)	x	x	x	4	x	x
COc1ccc(/C=C/C(=O)c2c(O)ccc3c(C)cc(=O)oc23)cc1	-2	-3	-2	12	38*	-2
COc1cc2c(cc1OC)C1=NC(=O)CN1C(SCc1ccc(C)cc1)=N2	18	19	-9	x	-5	82*
SMILES	FBA Mtb inh	PrPC TRFRET	PrP 5UTR inh	Mtb hypoxia rep	GDH-TPI counter	Yp Topo-I inh
N#CC(=Cc1ccc(O)c(O)c1)C(=O)Nc1ccccc1	x	x	x	14	x	x
COc1ccc(CCNC(=O)c2ccc3c(c2)OCCO3)cc1	2	4	-45	9	6	6
CCOc1ccc(NC(C)C(=O)NN=Cc2cccs2)cc1 (stereo not drawn)	x	x	x	6	x	x
CN(C)C(=O)c1cccc(-c2cnc3cccnn23)c1	132*	-6	x	x	11	8
NC(=S)N/N=C/c1ccc(-c2cccc([N+](=O)[O-])c2)o1	-2	-35	-3	x	50*	-13
Cc1cc(C)cc(Cn2c3ccc(NC(=O)NCc4ccccc4)cc3c(=O)n2C)c1	172*	15	x	x	-8	25
O=C(NN=Cc1cccc(OCc2ccccc2)c1)c1cccs1	x	x	x	15	x	x
CC(=O)COc1ccc2cc(-c3ccccc3)c(=O)oc2c1	+	-17	-60	x	40*	-6
COc1ccc(-n2c(C)cc(C=O)c2C)cc1Cl	1	0	-9	x	-1	-1
COc1ccc2c(c1)c(=O)oc1cc(OC(C(=O)O)c3ccccc3)ccc12 (stereo not drawn)	+	5	-28	3	15	2
CCCCn1c(NC(=O)CC)c(C#N)c2nc3ccccc3nc21	6	-4	4	2	4	-3
CN1CCN(c2ccc(NC(=S)NC(=O)/C=C/c3ccco3)cc2)CC1	-2	-22	-34	10	31*	-20
CC(Cc1ccccc1)=NNC(=O)CNC(=O)c1ccccc1	x	x	x	-9	x	x
C/C(=N\NC(=O)c1ccccc1)c1ccc(N2CCOCC2)cc1	-10	-4	-13	x	31*	-8
CC(=NNC(=O)c1c(Cl)c(C)nn1C)c1ccc(NC(=O)C2CCC2)cc1	x	x	x	0	x	x
C/C(=N\NC(=O)c1ccc2c(c1)OCO2)c1ccc(NS(C)(=O)=O)cc1	-4	12	-15	x	36*	-1
CC(=O)Nc1ccc(SCCN2CCC(C(C)(C)C)CCC2=O)cc1 (stereo not drawn)	x	x	x	7	x	x
COC(=O)C1=C(c2ccc3ccccc3c2)C[C@@H]2CC[C@H]1N2C	4	-3	-3	x	12	-4
Cn1c(=O)c2[nH]c(NN=Cc3ccc(F)cc3)nc2n(C)c1=O	-1	0	-41	14	29	-4
O=C(O)c1cccc(Cn2c(Cl)c(/C=N/NC(=O)c3ccco3)sc2=O)c1	-2	1	-22	x	47*	-7
CNc1oc(/C=C/c2ccccc2)nc1C#N	+	-7	-105	11	38*	-5
COc1ccc(-c2cc3ccc(OC(C)C(=O)O)cc3oc2=O)cc1 (stereo not drawn)	+	-29	8	-2	16	12
c1cn2c(Nc3ccc4c(c3)OCCO4)c(-c3ccc(N4CCOCC4)cc3)nc2cn1	2	5	-21	0	40*	-2

Assay outcomes from PubChem BioAssay.
